Test results as given in PubChem BioAssay AID493209 (National Center for Advancing Translational Sciences (NCATS), 2011).
Active and inactive are the calls of the source.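 Rule for the calls: active = compounds that raised 12-lipoxygenase product formation in the cuvette follow-up test, with a fitted potency; inactive = the rest, inconclusive results apart.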

These molecules were tested against Polyunsaturated fatty acid lipoxygenase ALOX12 (Homo sapiens) (UniProt P18054) (assay: Activators of 12-hLO (12-human lipoxygenase): 12hLO Cuvette-Based Hit Validation Assay of Followup Compounds). Settings: purified 12-hLO, cuvette UV 234 nm product formation.
Experimental: The enzyme activity of 12-hLO was determined by a direct measurement of product formation by monitoring the absorbance at 234 nm in a 2 mL cuvette. IC50 values of inhibitors were obtained by measuring the enzymatic rate at a variety of concentrations (Carroll et al, Segraves et al). This assay was used to validate active or inconclusive putative activators identified in the primary screen (see related BioAssay AIDs). Assay Provider: Holman, T.R., University of California, Santa Cruz Screening Center PI: Austin, Christopher P. Screening Center: NIH Chemical Genomics Center
For control experiments, 2 mL of substrate buffer (10 uM arachidonic acid / 25 mM HEPES / 0.01% (v/v) Triton X-100, pH 8.0) was aliquoted in a cuvette with a magnetic stir bar. After equilibrium was ensured, an aliquot of inhibitor solvent was added (DMSO), and equilibrium was once again assured. The reaction was started by adding enzyme to the cuvette and the reaction was followed until completed. The inhibition experiments were performed as above, except the actual inhibitory compound was added instead of vehicle. To achieve an IC50, typically 5 concentrations of the inhibitor were studied. If the inhibitor concentration was constant, then five different reaction volumes were used. Step \ Parameter \ Value \ Description 1; UV-Vis; 234 nm; Equilibration 2; Reagent; 2 mL; Substrate buffer 3; UV-Vis; 234 nm; Equilibration 4; Reagent; varies; Compound 5; UV-Vis; 234 nm; Equilibration 6; Reagent; 50-200 nM; Enzyme 12-hLO 7; UV-Vis; 234 nm; Enzymatic reaction Step \ Notes 1; Blank cuvette to air. 2; 10 uM AA, 25 mM HEPES, 0.01% Triton X-100, pH 8. 3; No change in absorbance ensured. 4; Compound vehicle or compound in various concentrations depending on potency. 5; No change in absorbance ensured. 6; Enzyme concentration to achieve reaction rate between 0.02 and 0.04 AU/s. 7; Enzymatic reaction visualized until completion.

Polyunsaturated fatty acid lipoxygenase ALOX12 (Homo sapiens), sequence (P18054 whole entry, looked up): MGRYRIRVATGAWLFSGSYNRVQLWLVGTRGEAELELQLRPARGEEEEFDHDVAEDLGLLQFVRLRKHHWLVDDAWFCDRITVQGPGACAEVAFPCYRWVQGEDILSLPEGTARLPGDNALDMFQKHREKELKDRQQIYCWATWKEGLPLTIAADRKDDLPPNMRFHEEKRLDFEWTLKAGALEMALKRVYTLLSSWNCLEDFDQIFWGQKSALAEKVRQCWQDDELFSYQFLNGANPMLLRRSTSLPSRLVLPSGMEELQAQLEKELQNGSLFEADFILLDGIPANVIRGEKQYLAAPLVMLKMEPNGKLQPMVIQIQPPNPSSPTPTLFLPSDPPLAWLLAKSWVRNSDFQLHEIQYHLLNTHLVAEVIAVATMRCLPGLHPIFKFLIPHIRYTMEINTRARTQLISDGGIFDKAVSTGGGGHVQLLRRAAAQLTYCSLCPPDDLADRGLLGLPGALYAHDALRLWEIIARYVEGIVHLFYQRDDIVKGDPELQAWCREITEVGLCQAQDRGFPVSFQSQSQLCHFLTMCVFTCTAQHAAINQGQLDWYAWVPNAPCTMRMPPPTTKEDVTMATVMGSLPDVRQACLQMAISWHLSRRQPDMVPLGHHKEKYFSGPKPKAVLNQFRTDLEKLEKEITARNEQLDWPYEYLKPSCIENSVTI

Structure (SMILES) | outcome | Potency
Cc1oc2c(O)c(O)ccc2c(=O)c1-c1cnn(-c2ccccc2)c1 | inactive | 
COc1ccc(NC2=NCC(Cc3ccc(Br)cc3)S2)cc1 (stereo not given) | inactive | 
Cc1cc(Cl)cc(Cl)c1OCC(=O)NCc1ccco1 | inactive | 
N#CC1=C(N)Oc2n[nH]c(-c3cccs3)c2C1C1CCCCC1 (stereo not given) | inactive | 
CC1=NN(c2ccc(Cl)cc2)C(=O)C1C(c1ccccc1O)c1c(C)[nH]n(-c2ccc(Cl)cc2)c1=O (stereo not given) | inactive | 
CC(Oc1ccc(Cl)cc1Cl)C(=O)NC1=NN(c2ccccc2)C(=O)C1 (stereo not given) | inactive | 
c1ccc(-c2nc(NCc3cccnc3)c3oc4ccccc4c3n2)cc1 | inactive | 
CCCOC(=O)c1ccc(Oc2c(-c3ccc(O)cc3O)n[nH]c2C)cc1 | inactive | 
COc1ccc(Cc2nc(C(=O)Nc3ccc(OC)cc3)cs2)cc1 | inactive | 
COc1ccc2nc(NC(=O)c3cccc(OCc4c(C)noc4C)c3)sc2c1 | inactive | 
CCc1cc(-c2[nH]ncc2-c2ccc3c(c2)OCO3)c(O)cc1O | inactive | 
COc1cc(CNc2ccc(O)cc2)cc(Br)c1OCc1ccccc1F | inactive | 
Cc1ccc(NC(=O)Nc2cccs2)c(Cl)c1 | inactive | 
CC(Oc1ccc(Cl)cc1Cl)C(=O)Nc1ccc(S(=O)(=O)Nc2cnc3ccccc3n2)cc1 (stereo not given) | inactive | 
Cc1[nH]nc(-c2ccc(O)cc2O)c1Oc1ccccc1 | inactive | 
Oc1ccccc1-c1cc(-c2cccc(F)c2)n[nH]1 | inactive | 
CCc1ccc(S(=O)(=O)/N=C2/C=C(Sc3ncn[nH]3)C(=O)c3ccccc32)cc1 | inactive | 
Cc1ccc(C(=O)Nc2nnc(-c3ccco3)o2)cc1C | inactive | 
COc1ccc(C(=O)Nc2cc(C(=O)c3ccccc3)c(C)oc2=O)cc1 |  | 61.6 µM (active)
COc1cc(CNc2ccc(N3CCCC3)cc2)ccc1OCc1ccccc1 | inactive | 

Structure (SMILES) | outcome | Potency
O=C(NC(=S)Nc1ccccc1N1CCCC1)c1ccc([N+](=O)[O-])cc1 |  | 66.7 µM (active)
CN(C)c1nccc(N(Cc2ccccc2)Cc2ccccc2)c1C#N | inactive | 
COc1ccc(/C=C/c2nc(-c3ccccc3O)n[nH]2)cc1 | inactive | 
COc1ccc(-c2[nH]ncc2-c2ccc(Cl)cc2)c(O)c1 | inactive | 
O=S(=O)(Nc1ccc(O)c(Sc2nc3ccccc3s2)c1)c1ccc(Cl)cc1 | inactive | 
Cc1ccc(C(=O)Nc2nnc(-c3ccco3)o2)cc1 | inactive | 
O=C(/C=C/c1ccc(O)c(O)c1)c1ccc(S(=O)(=O)N2CCCCCC2)cc1 | inactive | 
COc1ccc(-c2n[nH]c(C(F)(F)F)c2-c2cc3ccccc3o2)c(O)c1 | inactive | 
Oc1ccccc1-c1cc(-c2ccc3c(c2)OCCO3)n[nH]1 | inactive | 
Cc1ccc(S(=O)(=O)Nc2ccc(NC(=O)Nc3cccc(C(F)(F)F)c3)cc2)cc1 | inactive | 
Oc1ccc(CN2CCCc3ccccc32)c2cccnc12 |  | 43.6 µM (active)
Oc1ccc(Cl)cc1-c1cc(-c2ccco2)[nH]n1 | inactive | 
Cc1[nH]nc(-c2ccc(O)cc2O)c1-c1ccc(Cl)cc1 | inactive | 
O=C1c2ccccc2NC(c2ccc(Cl)cc2Cl)N1O (stereo not given) |  | 53.1 µM (active)
Oc1ccccc1-c1cc(-c2ccccc2Cl)[nH]n1 | inactive | 
CCc1cc(-c2n[nH]c(C)c2Oc2ccc(C(C)C)cc2)c(O)cc1O | inactive | 
O=C(Nc1nnc(-c2ccccn2)o1)c1ccc(Br)cc1 | inactive | 
COc1cccc(CNc2ccc(S(=O)(=O)Nc3nccs3)cc2)c1O | inactive | 
COc1ccc(-c2n[nH]c(C)c2-c2ccc(Cl)cc2)c(O)c1 | inactive | 
CC1=NN(c2ccc(Cl)cc2)C(=O)C1C(c1cccc(O)c1)c1c(C)[nH]n(-c2ccc(Cl)cc2)c1=O (stereo not given) | inactive | 
